Giardia FBPA inh: Giardia lamblia aldolase inhibition; purified Giardia FBPA; Potency, µM (top dose mostly 59.6 µM), for the others: at the top dose activity, negative = inhibition, hits mostly inhibitors; AID 2451; A8B2U2; 290,000 tested, 0.71% active; note: potency is the fitted concentration of half-maximal effect; % is set by controls: 0 for no effect and ±100 for the full control effect; nearly all actives have a fitted effect of over 55% in size
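Giardia FBPA (40 nM reagent) was preincubated 10 min at RT with compound (up to 57.5 uM final), then substrate plus GAPDH/TPI/NAD/arsenate coupling system with diaphorase/resazurin was added; resorufin fluorescence (525/598 nm) was read after 20 min.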
Shiga toxin inh: inhibitors of Shiga toxin in Vero cells; AID 2315; 290,000 tested, 9.2% active; inhibition, % at 38.7 µM; Vero cells, Shiga toxin protein synthesis inhibition reporter; in the data active = inhibition mostly above about 28%, no sharp cut-off; inactive = mostly below about 43%; note: 0% is about no effect
NS1 inh: inhibitors of influenza NS1 protein function. Potency, µM (top dose mostly 46.1 µM), inactives show top-dose activity, positive = more growth. 270,000 tested, 0.4% active. AID 2326; calls by dose curve; note: potency is the fitted concentration of half-maximal effect; actives are rising curves; nearly all actives have a fitted effect of over 50% in size
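OD600 was taken as the measure of yeast growth restored by compound in an NS1-expressing S. cerevisiae strain. Cells had been washed out of glucose medium and diluted 1:100 into galactose -URA medium, pH 6.0.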
LmPK inh: LmPK (Leishmania mexicana) enzyme inhibition | Q27686 | purified LmPK, Kinase-Glo ATP luminescence, 1 h | Potency, µM (doses to about 57.5 µM), for inactives: at the top dose activity change, negative = inhibition, usual class: inhibitors | 290,000 tested, 0.37% active; note: potency is the fitted concentration of half-maximal effect; % is set by controls: 0 for no effect and ±100 for the full control effect
Target sequence (Q27686 whole entry, looked up): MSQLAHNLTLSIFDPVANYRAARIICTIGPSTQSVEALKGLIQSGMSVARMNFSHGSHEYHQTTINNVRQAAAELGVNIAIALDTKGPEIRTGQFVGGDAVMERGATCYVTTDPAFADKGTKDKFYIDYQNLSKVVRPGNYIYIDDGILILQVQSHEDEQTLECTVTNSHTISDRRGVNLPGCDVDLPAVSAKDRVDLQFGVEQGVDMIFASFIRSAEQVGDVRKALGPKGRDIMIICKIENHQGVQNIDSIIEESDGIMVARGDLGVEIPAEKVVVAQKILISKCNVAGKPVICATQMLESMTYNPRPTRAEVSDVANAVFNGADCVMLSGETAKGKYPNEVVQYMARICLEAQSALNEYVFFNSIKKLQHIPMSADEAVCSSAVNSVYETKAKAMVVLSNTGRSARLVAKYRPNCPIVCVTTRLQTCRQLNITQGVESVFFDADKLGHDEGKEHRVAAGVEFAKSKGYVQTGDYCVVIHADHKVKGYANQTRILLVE
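Purified LmPK (0.1 nM) with 0.5 mM PEP and 0.1 mM ADP in imidazole buffer pH 7.2 with MgCl2/KCl, 1 h at room temperature. ATP formed was read by luciferase luminescence and normalized to no-enzyme and uninhibited controls.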
CHX counter: counter-screen for Shiga toxin inhibitors: cycloheximide protein synthesis inhibition; AID 2314; cell reporter, cycloheximide protein synthesis inhibition counterscreen; 300,000 tested, 12% active; max response, %; in the data active = max response mostly above about 13%, no sharp cut-off; inactive = mostly below about 14%; note: read at 38.3 µM for the half of the compounds with a filed dose; 0% is about no effect
* marks the source's active call; other numbers are inactive results; ? = inconclusive; . = not tested or not shown; [ ] = remark or other dose. An excerpt weighted towards active compounds, which were near 14% of everything screened. Unless noted, calls come from the whole dose curve; as a rule, active = well fitted curve in the direction sought with a large enough effect; inconclusive = small, poorly fitted or top-dose-only effect, or another doubt; inactive = no such curve, though single readings can be large; an effect the other way counts as inactive or inconclusive.

SMILES	Giardia FBPA inh	Shiga toxin inh	NS1 inh	LmPK inh	CHX counter
Cc1cccc(Nc2n[nH]c(C)c2[N+](=O)[O-])c1	-4%	107*	-4%	2%	63*
Cn1c(COc2ccc(Br)cc2)nnc1SC1CCc2ccccc2C1=O (stereo not drawn)	18µM*	4	21%	3%	8
CC(=O)N1CCN(c2ccc(NC(=O)c3cccc(Cl)c3)cc2)CC1	-7%	73*	-13%	-5%	31*
COc1cc(/C=C(\C#N)c2ccccn2)ccc1OCc1ccccc1	-12%	77*	-15%	-2%	31*
CCCSc1nsc(NC(=O)c2cccnc2OCC)n1	-5%	22	-5%	13%	11
CN(C(=O)COc1ccc(Br)cc1Cl)C1CCCCC1	5%	53*	-4%	2%	24*
CCc1ccc(OC(=O)c2cncc(Br)c2)cc1	6%	22	-3%	0%	18*
CN1CCN(S(=O)(=O)c2ccc(C(=O)Nc3ccccc3)cc2)CC1	5%	63*	?	-1%	19*
O=C(NCc1ccc(F)cc1)C1CCCN(c2nc3ccsc3c(=O)s2)C1 (stereo not drawn)	4%	-10	.	-2%	-3
CC(C)Cc1nnc(NC(=O)c2ccncc2)s1	2%	6	-8%	2%	4
COC1/C=C/OC2(C)Oc3c(C)c(O)c4c(O)c(c(/C=N/N5CCN(C)CC5)c(O)c4c3C2=O)NC(=O)/C(C)=C/C=C/C(C)C(O)C(C)C(O)C(C)C(OC(C)=O)C1C (stereo not drawn)	-28%	.	.	.	.
Cn1c(-c2ccc(F)cc2)cnc1NCc1ccc(F)cc1	.	28	-14%	-10%	6
O=C(c1ccc(C(F)(F)F)cc1)C1CCCN(C(=O)CCc2ccncc2)C1 (stereo not drawn)	.	22	3%	0%	9
COc1ccc2[nH]c3c4c(ccc3c2c1)C(=O)C=CC4=O	?	89*	-26%	?	38*
CCSc1nnc(NC(=O)[C@@H](NC(=O)c2ccccc2F)C(C)C)s1	?	12	1%	4%	8
CCC(=O)Nc1cccc(-c2nc3ccc(C)cc3o2)c1	3%	125*	-111%	-1%	52*
O=C(Nc1ccc2c(c1)C(=O)N(CC1CCCO1)C2=O)c1cccc(Br)c1 (stereo not drawn)	-8%	115*	-1%	6%	25*
CCC1(CC)Nc2ccccc2C(=O)N1c1ccc(NC(C)=O)cc1	0%	17	-6%	6%	12*
COc1ccc(NC(=O)c2onc(C)c2Cl)cc1OC	6%	49*	-7%	13%	51*
CCCCc1nc2cc(C(=O)NCc3ccccn3)ccc2o1	-4%	47	1%	-2%	10*
Cc1ccccc1OCC(=O)NC(=S)Nc1ccccc1N1CCN(S(C)(=O)=O)CC1	.	-2	5%	-6%	-2
COc1ccc2c(C)nc(N/C(N)=N/S(=O)(=O)c3ccc(C)cc3)nc2c1	7%	-7	4%	1%	-2
CCC1CCCCN1S(=O)(=O)c1ccc(C(=O)N(CCCN(C)C)c2nc3cc4c(cc3s2)OCO4)cc1 (stereo not drawn)	.	-6	3%	-5%	6
O=C(O)C1CC=CC2CCN(C3CC3)C(=O)C21 (stereo not drawn)	2%	17	.	.	8
Nc1ccc2c(c1Cl)C(=O)c1ccc(N)c(Cl)c1C2=O	-18%	70*	6%	?	34*
SMILES	Giardia FBPA inh	Shiga toxin inh	NS1 inh	LmPK inh	CHX counter
COc1c2c(cc3c1C(CC(=O)c1c(O)c(OC)c4occc4c1OC)[N+](C)(C)CC3)OCO2 (stereo not drawn)	-14%	.	.	.	.
N=C1C(c2nc3ccccc3s2)=C(O)CN1Cc1ccco1	-2%	67*	-18%	-6%	26*
COc1ccc(N=C/C=C2\C=C(c3ccccc3)OC(C)(C)O2)cc1	-15%	44	-9%	3%	17*
Cc1ccccc1N(C(=O)c1ccccn1)C(C(=O)NCc1ccccc1)c1cccnc1 (stereo not drawn)	-5%	-9	11%	8%	-2
CCN1CCN(C(=O)c2cc(S(=O)(=O)N3CCCCC3)ccc2Cl)CC1	.	-2	5%	-3%	-3
CC(C)(C)NNC(=S)Nc1cccc(C(F)(F)F)c1	-24%	-17	-48%	1%	2
Cc1ccccc1OCC(=O)NCCCNC(=O)c1ccncc1	5%	-7	1%	1%	1
O=c1c(CCc2ccccc2)nc2cnc(N3CCOCC3)nc2n1CCc1ccccc1	9%	.	.	.	.
COc1ccccc1CCC(=O)Nc1ncc(C)s1	2%	34	4%	2%	10
Cc1ccc(SCC(=O)c2c(C)nc3ccccn23)cc1	-1%	62*	.	-4%	31*
C#CCNC(=O)C1=C[C@H](C(C)(C)C)C[C@H](OCc2ccc(CO)cc2)O1	-17%	24	-5%	5%	8
